From the supplement of paper PMC7380943 come the findings set out here.

Experiment [1] has as its system CLZ3 (HCA2 human fibroblast dual HR-NHEJ reporter). Kind of experiment: NHEJ repair efficiency (GFP+ cells) relative to control (log10 fold); higher = more non-homologous end joining. The settings on record: 5 µM; doxycycline 0.5 ug/mL.
For experiment [2] the test system is unchanged. Kind of experiment: HR repair efficiency (tdTomato+ cells) relative to control (log10 fold); higher = more homologous recombination. The settings on record: 5 µM; doxycycline 0.5 ug/mL.
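Throughout, for HR repair efficiency (tdTomato+ cells) relative to control: compound given one day before doxycycline, which switches on I-SceI endonuclease expression to create double-strand breaks within the integrated reporter.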
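Throughout, for NHEJ repair efficiency (GFP+ cells) relative to control: compound given one day ahead of doxycycline, which switches on I-SceI endonuclease to cut the chromosomally integrated reporter and create DSBs.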

As to `O=c1cc(-c2ccc(O)cc2)oc2cc(O[C@@H]3O[C@H](CO)[C@@H](O)[C@H](O)[C@H]3O[C@@H]3OC[C@](O)(CO)[C@H]3O)cc(O)c12` [Apiin], the “NHEJ repair efficiency (log10)” value in experiment [1] is 0.142. Further, the “HR repair efficiency (log10)” value in experiment [2] came to 0.321.
Turning to `C[N+](C)(C)[C@H](Cc1c[nH]c2ccccc12)C(=O)[O-]` [Hypaphorine], in experiment [1], the “NHEJ repair efficiency (log10)” value is 0.0288. Also, the “HR repair efficiency (log10)” value in experiment [2] is -0.124.
Consider `O=c1c(O)c(-c2ccc(O)cc2O)oc2cc(O)cc(O)c12` [Morin], for which the “NHEJ repair efficiency (log10)” value in experiment [1] was determined as 0.0612. Besides, the “HR repair efficiency (log10)” value in experiment [2] is 0.0351.
Turning to `O=c1cc(-c2ccc(O)c(O)c2)oc2c([C@@H]3O[C@H](CO)[C@@H](O)[C@H](O)[C@H]3O)c(O)cc(O)c12` [Orientin], in experiment [1], the “NHEJ repair efficiency (log10)” value came out at 0.0454. The “HR repair efficiency (log10)” value in experiment [2] is 0.0493.
For `CC1OC(OC2C(C)OC(OC(=O)C34CCC(C)(C)CC3C3=CCC5C6(C)CCC(OC7OC(C(=O)O)C(OC8OC(CO)C(OC9OC(CO)C(O)C(O)C9O)C(O)C8O)C(OC8OCC(O)C(O)C8O)C7O)C(C)(C=O)C6CCC5(C)C3(C)CC4)C(OC3OCC(O)C(O)C3OC3OCC(O)C(O)C3O)C2O)C(O)C(OC2OCC(O)C(O)C2O)C1O` (stereo unspecified) [Gypenoside], in that order: 0.0642 and 0.115.
`O=c1c(O[C@@H]2O[C@H](CO)[C@H](O)[C@H](O)[C@H]2O)c(-c2ccc(O)c(O)c2)oc2cc(O)cc(O)c12` [Hyperoside]: the “NHEJ repair efficiency (log10)” value in experiment [1] was found to be 0.0115. Further, the “HR repair efficiency (log10)” value in experiment [2] was -0.00424.
The matching figures for `C=C1C2CCC3(C4C[C@H]5C6(CCC[C@@]5(C)CN(CC)C46)[C@H]3[C@H]2O)[C@@H]1O` [Bullatine A]: -0.197 and -0.165.
Regarding `O=C(O)c1cc(O)c2c(c1)C(C1c3cc(CO)cc(O)c3C(=O)c3c(OC4OC(CO)C(O)C(O)C4O)cccc31)c1cccc(OC3OC(CO)C(O)C(O)C3O)c1C2=O` (stereo unspecified) [Sennoside D], the “NHEJ repair efficiency (log10)” value in experiment [1] came out at 0.274. Also, the “HR repair efficiency (log10)” value in experiment [2] was -0.297.
